Hits are enriched below; roughly 2% of the tested compounds scored in any of these assays.
S1P1 ag: activates the human S1P1 receptor; AID 1044, 2008; hit rate 1.5% among 16,000; S1P1 agonist cell-based reporter assay; activation, % at 4.5 µM; in the data active = activation above about 80%
rat GALR2 agon: agonists of rat galanin receptor 2 (GALR2). cell-based GALR2 agonist screen. activation, % at 10 µM. hit rate 0.5% among 16,000; in the data active = activation above about 15%
Active calls of the source: *.

SMILES	S1P1 ag	rat GALR2 agon
CNC(=O)Oc1ccc(-c2nc(CSc3ccc(Cl)cc3)cs2)cc1	40	-7
N#Cc1cccc(NC(=O)C(Cl)(Cl)Cl)c1	19	2
c1ccc2c(c1)CCc1c-2[nH]c2ccccc12	-3	-8
Cc1cc(OC(=O)N(C)C)nc(COc2ccc(Cl)cc2)n1	1	-7
Nc1c([N+](=O)[O-])cncc1[N+](=O)[O-]	111*	-4
Cc1c([N+](=O)[O-])cc2c(c1[N+](=O)[O-])C(C)(C)CC2(C)C	102*	-11
COc1cc2c(cc1OC)[C@@H]1C(=O)c3ccc4c(c3O[C@@H]1CO2)C[C@H](C(C)C)O4	110*	-11
O=C(Cc1ccccc1)N1CCN(Cc2ccccc2)CC1	5	-6
N#CC(C#N)=Cc1ccsc1	-5	-2

Screening data as filed in PubChem.
